The record followed here is PubChem BioAssay (NCI).

The structures appear in SMILES notation. About 83,000 compounds went through this panel and 20% of them were active in at least one assay; those are over-represented in the sample as a whole.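 A percent growth of 40 corresponds to 60% growth inhibition; 0 means no net growth; -100 means all cells died. Active threshold: below 10.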 Unmarked numbers belong to inactive results. The source made the active and inactive calls.

Common to all, as to test: NCI-60 one-dose screen, 48 h (100 = growth as untreated, 0 = no growth, -100 = all killed)
Common to all, as to conditions: 10 µM unless noted

Assay [1] has as its system T-47D breast.
Assay [2] concerns BT-549 breast.
For assay [3], the system named is MDA-MB-435 melanoma.
The test system of assay [4] is SW-620 colon.
Assay [5] deals with MCF7 breast.
The test system of assay [6] is HCT-116 colon.
Assay [7] relates to HCC-2998 colon.
In assay [8] the test system is KM12 colon.

As to `COc1ccc(Cl)cc1NC(=O)c1cc2c([nH]1)-c1nc(NC(=O)C(C)C)sc1CC2`, the growth is 82.7% in assay [1]; 105% in assay [2]; 114% in assay [3]; 101% in assay [4]; 82.6% in assay [5]; 80% in assay [6]. For the same compound, the figures for the growth in assay [7] and in assay [8] were 101% and 94.6%, respectively.
With `C=C1C(=O)O[C@H]2[C@H]1CC/C(C(=O)Nc1ccc(OC)c(C(N)=O)c1O)=C\CC[C@@]1(C)O[C@@H]21`, the growth was 16.9% in assay [1]; 30.4% in assay [2]; 60.6% in assay [3]; 23.8% in assay [4]; 31.1% in assay [5]; 23.8% in assay [6]. The growth in assay [7] was 102%; in assay [8], 85%.
`Nc1ccc(S(=O)(=O)Nc2ccnn2-c2ccccc2)cc1`: the growth in assay [1] was 104%; in assay [2] it was 116%; in assay [3], 97%; in assay [4], 101%; in assay [5], 101%; in assay [6], 109%. In addition, the growth in assay [7] was 98.8%; in assay [8] it was 105%.
As to `CCNc1ncnc2n[nH]nc12`, the growth in assay [1] is 99.2%; in assay [2] it was 94%; in assay [3], 99.5%; in assay [4], 95.8%; in assay [5], 98.3%; in assay [6] it was 98.8%. The growth in assay [7] was 106%; in assay [8] it was 105%.
With `Cc1cccc(Cc2cnc(NC(=O)CCc3ccc(C)o3)s2)c1`, the growth is 76.9% in assay [1]; 5.79% (active) in assay [2]; -23.1% (active) in assay [3]; 30% in assay [4]; 12.4% in assay [5]; 11.5% in assay [6]. Also, the growth in assay [7] is 23.7%; in assay [8], 12.6%.
For the compound `CN1CCN(CC(=O)N(C)c2ccc(N=C(c3ccccc3)c3c(O)[nH]c4ccc(C#N)cc34)cc2)CC1`, the growth is 69.4% in assay [1]; 15.1% in assay [2]; 23.9% in assay [3]; 16.5% in assay [4]; 12.7% in assay [5]; 9.41% (active) in assay [6]. Moreover, the growth in assay [7] is 39.8%; in assay [8] it was 9.43% (active).
For `Nc1ccc(S(=O)(=O)Nc2cc(I)cc(I)c2)cc1`, the growth in assay [1] is 105%; in assay [2], 118%; in assay [3], 106%; in assay [4], 119%; in assay [5], 120%; in assay [6] it was 99.5%. Further, the growth in assay [7] is 105%; in assay [8], 111%.
For the compound `COC1OCC(OS(=O)(=O)c2ccc(C)cc2)C(OC(=O)c2ccccc2)C1OC(=O)c1ccccc1` (configuration not stated), the growth in assay [1] is 44.4%; in assay [2], 39.1%; in assay [3], -5.87% (active); in assay [4], 19.5%; in assay [5], 22.6%; in assay [6] it was 32.4%. Also, the values for the growth in assay [7] and in assay [8] were 56.9% and 30.7%, respectively.
Turning to `CC(=O)c1ccc2c(c1)C1C=CCC1[C@H](c1cc3c(cc1Br)OCO3)N2` (some centres not stated), the growth in assay [1] is 36.2%; in assay [2], 44.6%; in assay [3] it was -27.2% (active); in assay [4], 21.2%; in assay [5], 14.1%; in assay [6], 14.9%. In addition, the growth in assay [7] is 7.12% (active); in assay [8], 17%.
`C=C1C(=O)O[C@H]2[C@H]1CC/C(C(=O)NCCOCCOCC(=O)Nc1ccc(OC)c(C(N)=O)c1O)=C\CC[C@@]1(C)O[C@@H]21`: the growth in assay [1] is 70.6%; in assay [2] it was 86.2%; in assay [3], 104%; in assay [4], 80.1%; in assay [5], 83.6%; in assay [6] it was 81.2%. Further, the results for the growth in assay [7] and in assay [8] were 104% and 101%, respectively.
As for `COc1ccc(-c2nn(-c3ccc(NC(=O)c4cc(Cl)cc(Cl)c4)cc3)cc2-c2ccncc2)cc1Cl`, the growth in assay [1] was 67.4%; in assay [2], 66.8%; in assay [3], 68.6%; in assay [4] it was 68.6%; in assay [5] it was 73.7%; in assay [6], 55.7%. Besides, the growth was 49.6% in assay [7] and 29.7% in assay [8].
On to `CN(C)c1ncc(C#Cc2c(F)cccc2F)c2ccccc12`, for which the growth is 36% in assay [1]; 95.7% in assay [2]; 105% in assay [3]; 97.7% in assay [4]; 28.5% in assay [5]; 80.1% in assay [6]. For the same compound, the growth in assay [7] is 97.6%; in assay [8] it was 98%.
For the compound `COc1ccc(/C=C/C(=O)c2ccc(Oc3ncnc4ccccc34)cc2)cc1OC`, the growth was 52.3% in assay [1]; 60.6% in assay [2]; 39.1% in assay [3]; 32.2% in assay [4]; 8.88% (active) in assay [5]; -42.6% (active) in assay [6]. For the same compound, the growth was 29.1% in assay [7] and 22.6% in assay [8].
Consider `O=C(O)c1cccc2oc(-c3ccccc3O)nc12`, for which the growth is 52.2% in assay [1]; 75.5% in assay [2]; 71.3% in assay [3]; 47.3% in assay [4]; 59.1% in assay [5]; 36.8% in assay [6]. Besides, the growth is 44.7% in assay [7] and 46% in assay [8].
As to `Cc1ccc(-c2nc3c(N=Nc4ccc(S(N)(=O)=O)cc4)c(N)nn3c(N)c2C#N)cc1`, the growth was 34.1% in assay [1]; 56% in assay [2]; 52.3% in assay [3]; 16.5% in assay [4]; 28.3% in assay [5]; 13.7% in assay [6]. Also, the growth in assay [7] is 52.4%; in assay [8], 29.2%.
For the compound `CN(C)CCS(=O)(=O)Nc1cc(-c2ccc3ncnc(Nc4ccc(F)c(Cl)c4)c3c2)cnc1Cl`, the growth was -27% (active) in assay [1]; -17.9% (active) in assay [2]; -47.6% (active) in assay [3]; -22.7% (active) in assay [4]; 8.88% (active) in assay [5]; -21.5% (active) in assay [6]. Besides, the results for the growth in assay [7] and in assay [8] were -83.7% (active) and -56.3% (active), respectively.
As to `CN1CCN(CC(O)COc2c(Br)c(Br)c(Br)c3c2OC(C)(C)C3)CC1` (configuration not stated), the growth in assay [1] was 81.3%; in assay [2], 78.4%; in assay [3] it was 18.7%; in assay [4], 47.3%; in assay [5], 59.5%; in assay [6], 20.7%. For the same compound, the growth in assay [7] was 12.4%; in assay [8], 57.2%.
As to `c1coc(CSc2ncnc3nc[nH]c23)c1`, the growth in assay [1] was 93.6%; in assay [2] it was 120%; in assay [3], 116%; in assay [4] it was 97.9%; in assay [5], 89.9%; in assay [6], 97.7%. The growth in assay [7] was 107%; in assay [8] it was 102%.
With `COc1ccccc1S(=O)(=O)Nc1ccc2c3c(cc(-c4cnn(C)c4)nc13)C(=O)N2C`, the growth in assay [1] is 35.5%; in assay [2], 62.6%; in assay [3] it was 35.2%; in assay [4], 63.2%; in assay [5] it was 16.5%; in assay [6], 28.2%. Further, the results for the growth in assay [7] and in assay [8] were 48.2% and 38.2%, respectively.
Turning to `Cc1[nH]n(C(=O)c2ccncc2)c(=O)c1N=Nc1ccc(S(=O)(=O)Nc2ccncn2)cc1`, the growth is 113% in assay [1]; 127% in assay [2]; 117% in assay [3]; 108% in assay [4]; 102% in assay [5]; 92.6% in assay [6]. The growth in assay [7] is 113%; in assay [8] it was 109%.
On to `OCCOCC(F)(F)F`, for which the growth in assay [1] was 104%; in assay [2], 97.7%; in assay [3], 94.4%; in assay [4] it was 100%; in assay [5], 105%; in assay [6], 106%. Besides, the growth was 104% in assay [7] and 113% in assay [8].
`NC(CSC(c1ccccc1)(c1ccccc1)c1ccc(F)cc1)C(=O)O` (configuration not stated): the growth in assay [1] is 30.4%; in assay [2], 28.7%; in assay [3], -47.1% (active); in assay [4] it was 30.1%; in assay [5] it was 11.7%; in assay [6] it was -7.69% (active). In addition, the growth was 4.55% (active) in assay [7] and 5.24% (active) in assay [8].
As to `Clc1ccc2c(c1)nnn1c3ncccc3c(Br)c21`, the growth in assay [1] is 60.7%; in assay [2], 72.1%; in assay [3], 95.2%; in assay [4], 78.9%; in assay [5], 64.2%; in assay [6], 68.4%. In addition, the growth in assay [7] is 108%; in assay [8], 86.4%.
In the case of `COC(OC)C1(c2ccccc2)NC(=O)NC1=O` (configuration not stated), the growth is 106% in assay [1]; 114% in assay [2]; 111% in assay [3]; 109% in assay [4]; 104% in assay [5]; 99.4% in assay [6]. Besides, the growth was 101% in assay [7] and 115% in assay [8].
`CC(C)Cn1cnc2c3ccccc3nc(NCn3nc(-c4cc(Cl)cc(Cl)c4Cl)oc3=S)c21`: the growth in assay [1] was 94.4%; in assay [2], 97.5%; in assay [3], 91.4%; in assay [4], 117%; in assay [5] it was 96.2%; in assay [6] it was 79.3%. Moreover, the growth in assay [7] was 97.4%; in assay [8], 99.7%.
`Nc1nc(-c2cc3c(cc2Cl)NC(=O)/C3=C/c2ccc(Cl)cc2)cs1`: the growth in assay [1] was 18.1%; in assay [2], 26.3%; in assay [3] it was 1.64% (active); in assay [4] it was 30%; in assay [5], 16.8%; in assay [6], 24.2%. The results for the growth in assay [7] and in assay [8] were 73.3% and 36%, respectively.
Take `CCN1CCN(Cc2ccc(NC(=O)Nc3cccc(-n4ccc5c(NC(=O)c6ccccc6)nccc54)c3)cc2C(F)(F)F)CC1`: the growth was 74.7% in assay [1]; 89.5% in assay [2]; 9.58% (active) in assay [3]; 86.6% in assay [4]; 31.4% in assay [5]; 75.8% in assay [6]. In addition, the growth in assay [7] is 102%; in assay [8], 53.1%.
Regarding `O=C1C(Cl)=C(Nc2ccccc2)C(=O)C(Cl)=C1Nc1ccccc1`, the growth was 98.4% in assay [1]; 112% in assay [2]; 104% in assay [3]; 107% in assay [4]; 105% in assay [5]; 112% in assay [6]. For the same compound, the growth in assay [7] and in assay [8] was 116% each time.
In the case of `O=S(=O)(Nc1cccc2cc(OS(=O)(=O)c3ccccc3)ccc12)c1ccccc1`, the growth is 45.5% in assay [1]; 45.4% in assay [2]; -13.8% (active) in assay [3]; 29.5% in assay [4]; 36.8% in assay [5]; 25.4% in assay [6]. Also, the growth is 96.4% in assay [7] and 36.3% in assay [8].
